# This is a sample that favours compounds with a hit; in the whole collection about 0.71% have one here.
# RGS12 GoLoco inh = qHTS Assay for Inhibitors of RGS12 GoLoco Motif Activity (Red Fluorophore); AID 880, 2007; 230,000 compounds, 0.44% hits; Guanine nucleotide-binding protein G(i) subunit alpha-1 (Homo sapiens), P63096; Potency, µM (titrated, usually from 61.6 µM), without a hit: at the top dose activity, negative = inhibition, actives largely listed as inhibitors; Gai1:RGS12 GoLoco peptide FP, rhodamine, 10 min; active means well fitted inhibition curve with a large enough effect, not every such curve was filed as active; inactive means no such curve, though single readings can be large or run the other way; further: potency means the concentration at half of the fitted maximal effect; on the % scale 0 is the no-effect control and ±100 the full control effect; nearly all actives have a fitted effect of over 30% in size
# TexasRed fluor = Total Fluorescence Counterscreen for Inhibitors of the Interaction of Thyroid Hormone Receptor and Steroid Receptor Coregulator 2. TRb/SRC2 Texas Red total fluorescence interference. Potency, µM (top dose mostly 106 µM), inactives show at the highest dose fluorescence change, negative = quenching. 280,000 compounds, 0.29% hits; active means well fitted curve in either direction with a large enough effect; inconclusive means small, poorly fitted or top-dose-only effect; further: potency means the concentration at half of the fitted maximal effect; on the % scale 0 is the no-effect control and ±100 the full control effect
#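 Flags fluorescent or light-absorbing compounds by total fluorescence, S + 2P, at 555 nm excitation and 632 nm emission. Mixture: 20 nM Texas Red SRC2 peptide, 0.6 uM human TRb LBD, 1 uM T3, 5% DMSO; compound exposure 5 h at ambient temperature.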
# Epigenetic derep = Quantitative High-Throughput Screen for Regulators of Epigenetic Control; murine LDR cells, GFP reporter derepression, 30 h; Potency, µM (series often up to 53.9 µM), for the others: at the highest dose GFP activation, most hits filed as activators; 280,000 compounds, 0.2% hits; AID 1865, 2009; further: potency means the concentration at half of the fitted maximal effect; % of control where 0% means no effect; nearly all actives have a fitted effect of over 60% in size
#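 Murine LDR cells bearing a silenced CMV-driven GFP reporter were exposed to compound for 30 h at 37 C. After PBS washes, GFP-positive cells (20-120 um objects) counted by laser-scanning microplate cytometry.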
# TRb-SRC2 inh = qHTS for Inhibitors of the Interaction of Thyroid Hormone Receptor and Steroid Receptor Coregulator 2; Thyroid hormone receptor beta (Homo sapiens), P10828; TRbeta-SRC2 peptide binding, fluorescence polarization; receptor liganded with 1 µM T3; Potency, µM (titrated, usually from 106 µM), inactives show top-dose activity change, negative = inhibition, hits mostly inhibitors; 280,000 compounds, 0.065% hits;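 further: potency means the concentration at half of the fitted maximal effect; plate controls were bound peptide for no effect and peptide without receptor for full effect; nearly all actives have a fitted effect of over 50% in size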
# Target sequence (P10828 whole entry, looked up): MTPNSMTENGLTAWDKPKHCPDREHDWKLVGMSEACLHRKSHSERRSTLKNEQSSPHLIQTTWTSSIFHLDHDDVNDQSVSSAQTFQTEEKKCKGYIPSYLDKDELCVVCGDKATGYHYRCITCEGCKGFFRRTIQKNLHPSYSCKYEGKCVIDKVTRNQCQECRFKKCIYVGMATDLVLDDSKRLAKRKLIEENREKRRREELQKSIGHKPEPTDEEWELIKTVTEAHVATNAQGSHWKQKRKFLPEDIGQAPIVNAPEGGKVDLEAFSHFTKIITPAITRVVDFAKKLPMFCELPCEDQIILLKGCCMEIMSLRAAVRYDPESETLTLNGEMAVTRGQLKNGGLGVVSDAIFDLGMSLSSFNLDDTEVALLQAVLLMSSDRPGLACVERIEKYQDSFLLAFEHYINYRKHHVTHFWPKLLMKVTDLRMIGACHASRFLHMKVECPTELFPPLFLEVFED
#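 Polarization signal, normalized between peptide-alone and full complex controls, measured compound effects on T3-liganded human TRb LBD (0.6 uM) binding 20 nM Texas Red SRC2 peptide after 5 hr.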
# CBFb RUNX1 block = qHTS Assay for Compounds Blocking the Interaction Between CBF-beta and RUNX1 for the Treatment of Acute Myeloid Leukemia | Runt-related transcription factor 1 (Homo sapiens) + Core-binding factor subunit beta … | AlphaScreen CBFb-His/RUNX1-biotin binding, biochemical | Potency, µM (top dose mostly 59.8 µM), without a hit: top-dose activity, negative = inhibition, actives largely listed as inhibitors | 230,000 tested, under 10 active | AID 1477, 2009; further: % of control where 0% means no effect
#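 CBF-beta (His) and RUNX1 (biotin), 30 nM each; 20 min preassociation; + compound, 15 min; + beads 50 ng each (Ni, streptavidin), 90 min; RT; AlphaScreen read.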
# * hit, by the source's call; ? = inconclusive; / = not tested or not shown; ! = a repeat was not active; [ ] = dose if it differs, or a comment. Unless noted, the call rests on the fitted dose curve; in most records, active means well fitted curve in the direction sought with a large enough effect; inconclusive means small, poorly fitted or top-dose-only effect, or another doubt; inactive means no such curve, though single readings can be large; an effect the other way counts as inactive or inconclusive.
SMILES,RGS12 GoLoco inh,TexasRed fluor,Epigenetic derep,TRb-SRC2 inh,CBFb RUNX1 block
CCCCn1c(NC(=O)c2ccccc2)c(C#N)c2nc3ccccc3nc21,/,-9%,1%,8%,?
COc1ccccc1-c1nnc(SCCOc2ccccc2C)o1,/,-14%,-3%,-1%,/
C=CCc1ccccc1OCC(O)CN1CCN(c2ccccc2)CC1 (centres undefined),/,1.6µM*[quencher],1%,?,/
CCS(=O)(=O)c1ccc(O)c(Nc2cc(C)nc(SC)n2)c1,/,0.1µM*[quencher],-2%,-26%,/
O=C(Nc1ccccc1F)C(=Cc1sc(N2CCOCC2)nc1-c1ccccc1)C(=O)Nc1ccccc1F,23%,1%,14µM*,-10%,0%
CCCC[n+]1ccn(-c2nc3ccccc3nc2[N-]S(=O)(=O)c2ccccc2)c1,-10%,-2%,0%,0%,4%
O=[N+]([O-])c1ccc2c(N=Nc3ccc4ccccc4c3O)c(O)cc(S(=O)(=O)O)c2c1,10%[14.2 µM],/,/,/,/
CCCS(=O)(=O)N1CC(=O)N(c2ccc(Cl)cc2)C(C)(C(=O)NC2CCCC2)C1 (centres undefined),/,3%,0%,-3%,/
COc1cccc(C(=O)Oc2c(CN3CCOCC3)cc(Cl)c3cccnc23)c1,3%,-10%,4.5µM*,-6%,?
COC(=O)N[C@@H](c1cccc(F)c1)[C@@H](C)[N+](=O)[O-],-4%,2%,-1%,2%,1%
O=c1n(Cc2ccc(F)cc2)c2ccccc2c2nc(-c3ccccc3)nn12,/,-1%,2%,-11%,/
CCOC(=O)/C(=C\C=C1/Sc2ccccc2N1CC)C(C)=O,14%,-3%,16µM*,-2%,-8%
CSc1nc(C)cc(Nc2cccc(C(=O)O)c2)n1,/,6%,-3%,0%,/
COc1ccc(C(=O)c2sc3nc(-c4ccc(C)cc4)cc(C(F)(F)F)c3c2N)cc1,/,-79%[1.83 µM],1µM*,-32%[1.83 µM],/
CC(C)S(=O)(=O)c1oc(-c2cccs2)nc1S(=O)(=O)c1ccc(F)cc1,/,-19%,14%,0%,/
C1CCC2(CCCCO2)OC1,/,-1%[201 µM],/,-4%[201 µM],/
Cc1cccc(-c2nc(C)c(CCNC(=O)C(=O)Nc3cccc(Cl)c3C)s2)c1,/,-1%,3%,-5%,/
CCN(CC)c1ccc2cc(S(=O)(=O)c3ccc(Cl)cc3)c(=O)oc2c1,-1%,-1%,?,-2%,14%[2.36 µM]
Oc1cc(O)c2c(c1)O[C@H](c1ccc(O)c(O)c1)[C@@H](O)C2,-7%,-3%,-1%,-1%,-11%
CCNc1ncc2nc(C)c(=O)n(C)c2n1,57%,/,/,/,/
O=c1c(-c2cccs2)nc2cncnc2n1Cc1ccccc1,10%,/,/,/,/
Cc1cc2nc3c(=O)[nH]c(=O)nc-3n(CC(O)C(O)C(O)CO)c2cc1C (centres undefined),14µM*,-4%,1%,-1%,-2%
Cc1c(C2=CCN(S(=O)(=O)c3ccc(Br)cc3)CC2)c2ccccc2n1C,167%,28µM*[fluorescent],0%,?,-3%
CCN(CC)Cc1cc(O)c(CN(CC)CC)cc1O,7.9µM*,?,8%,-10%,/
CC1(C)CC(N2CCCC2)=CC(=[N+]2CCCC2)C1,2µM*,-1%,-3%,0%,3%
SMILES,RGS12 GoLoco inh,TexasRed fluor,Epigenetic derep,TRb-SRC2 inh,CBFb RUNX1 block
Cc1cccc(NS(=O)(=O)c2ccc3[nH]c4c(c3c2)CCCCCC4)c1,/,3%,7%,0%,/
COc1cccc([C@@H]2Oc3ccc(Br)cc3C(=O)[C@H]2OC(=O)Nc2cc(OC)c(OC)c(OC)c2)c1,3%,0%,-1%,-2%,-9%
Nc1c(C(=O)NCC2CCCO2)sc2nc3c(c(-c4ccco4)c12)CC/C3=C\c1ccco1 (centres undefined),76%,11µM*[quencher],0%,9%,/
CCc1ccc2occ(CC(=O)NCc3ccccc3)c2c1,/,9%,2%,5%,/
O=C(N/N=C/c1sc(N2CCOCC2)nc1-c1ccccc1)c1ccccc1F,-4%,-3%,0%,-1%,25%
CCOC(=O)/C(=C/C=C1\Sc2ccccc2N1CC)C(C)=O,78%,1%,?,3%,-12%
CC(C)C[C@@H](/C=C/S(C)(=O)=O)NC(=O)[C@H](CC(C)C)NC(=O)[C@H](CC(C)C)NC(=O)OCc1ccccc1,4%,0%,6.3µM*,-6%,-7%
CC(=O)OCCn1c2nc(=O)[nH]c(=O)c-2nc2cc(C)c(C)cc21,14µM*,-6%,-1%,-7%,15%
O=C(NC1CCCCC1)c1ccc2c(c1)sc1nc(-c3ccc(F)cc3)cn12,/,-9%,0%,-1%,/
Cc1ccc(C(C)C)c(OCc2ccc(C(=O)N/N=C/c3ccc(O)c(O)c3)cc2)c1,-10%,-4%,0%,1%,-4%
N#C/C(=C/c1ccc(N2CCOCC2)o1)c1ccc(Cl)cc1,-2%,19%,3.2µM*,1%,-16%
O=C(Nc1nnc(S(=O)(=O)N2CCCCC2)s1)c1ccc(F)cc1,/,100µM*[quencher],7%,-12%,/
[N-]=[N+]=Nc1ccc(C(=O)CSC[C@H](NC(=O)CC[C@H](N)C(=O)O)C(=O)NCC(=O)O)cc1,4%,1%,-1%,-1%,-5%
O=[N+]([O-])c1ccc(/C=C/C2=NN(c3ccccc3)C(c3ccco3)C2)cc1 (centres undefined),179%,1%,0.79µM*,-2%,?
Cc1cc2c(N=O)c(NO)ccc2[nH]1,13%,1%,16µM*,1%,-15%
CCOC(=O)c1sc(Nc2nc3cc4c(cc3s2)OCO4)cc1C,29%,0.32µM*[quencher],0%,2%,2%
Oc1ccc(CN2CCCCC2)c2cccnc12,8%,0%,?,-8%,-29%
CN(C)C(=O)C[n+]1cccc(/C=N/O)c1,-22%,-2%,-3%,-4%,-20%
Cc1cc2nc3c(=O)[nH]c(=O)nc-3n(C)c2cc1C=O,10µM*,1%,3%,1%,-17%
O=C(Nc1ccc(SC(F)F)cc1)c1cccc2nc3ccccc3nc12,/,?,7.1µM*,-6%,-4%
CCN(CC)c1ccc2nc3c(=O)n(C)c(=O)n(C)c3nc2c1,/,22µM*[fluorescent],13µM*,-24%,/
CCN(CC)c1ccc(/C=C(/C#N)c2nc3ccccc3[nH]2)c(OC(C)C)c1,40%,2%,13µM*,-2%,-30%
O=S(=O)(O)c1ccc2c(N=Nc3cccc4ccccc34)c(O)c(S(=O)(=O)O)cc2c1,54%[14.2 µM],/,/,/,/
O=C(C1CCN(S(=O)(=O)c2cccc3nonc23)CC1)N1CCN(c2cccc(Cl)c2)CC1,/,-2%,-1%,-1%,/
CCCCCCCc1cc2ccccc2c(=O)o1,-5%,-2%,0%,6%,-12%
COc1ccccc1CNc1ncnc2ccc(-c3cccc(C#N)c3)cc12,7%,/,/,/,/

# Assay outcomes: PubChem BioAssay, National Center for Advancing Translational Sciences (NCATS)
